# In all, about 140,000 sequences were measured (“enrichment ratio after two sorts for PhoP signalling”: median about 0, highest 2% from about 11 on). The sample holds the highest values, similar sequences and a random draw of the others, so the mix is not that of the screen.
# B1: PhoQ; a variant is named by its letters at X, in order, P23837 (parent)
# chain: MKKLLRLFFPLSLRVRFLLATAAVVLVLSLAYGMVALIGYSVSFDKTTFRLLRGESNLFYTLAKWENNKLHVELPENIDKQSPTMTLIYDENGQLLWAQRDVPWLMKMIQPDWLKSNGFHEIEADVNDTSLLLSGDHSIQQQLQEVREDDDDAEMTHSVAVNVYPATSRMPKLTIVVVDTIPVELKSSYMVWSWFIYVLSANLLLVIPLLWVAAWWSLRPIEALAKEVRELEEHNRELLNPATTRELTSLVRNLNRLLKSERERYDKYRTTLTDLTHSLKTPLXXLQXXLRSLRSEKMSVSDAEPVMLEQISRISQQIGYYLHRASMRGGTLLSRELHPVAPLLDNLTSALNKVYQRKGVNISLDISPEISFVGEQNDFVEVMGNVLDNACKYCLEFVEISARQTDEHLYIVVEDDGPGIPLSKREVIFDRGQRVDTLRPGQGVGLAVAREITEQYEGKIVAGESMLGGARMEVIFGRQHSAPKDE
# Variants of: B1
# Assay: enrichment ratio after two sorts for PhoP signalling (ratio (wild type AVST 3.29)); higher = more functional
# Conditions: with PhoP (E. coli)
row,Variant,enrichment ratio
1,WGSE,≤ 0.25
2,FYLD,≤ 0.25
3,PSVE,≤ 0.25
4,TCWN,14.9
5,TCVQ,≤ 0.25
6,TCQY,31.4
7,FCQI,≤ 0.25
8,KSWN,≤ 0.25
9,TCIS,≤ 0.25
10,TCII,≤ 0.25
11,TCQQ,11.5
12,TCQI,15.2
13,KCQY,≤ 0.25
14,TCGQ,≤ 0.25
15,KCQI,≤ 0.25
16,SLAF,8.18
17,TQKA,≤ 0.25
18,TAWY,6.15
19,HCAS,≤ 0.25
20,TYMN,0.285
21,KCQA,≤ 0.25
22,TCQN,23
23,SCQA,≤ 0.25
24,TCDN,≤ 0.25
25,TCQA,16.2

row,Variant,enrichment ratio
1,TCQF,6.94
2,TCQK,14.2
3,TCVN,2.66
4,TCQP,≤ 0.25
5,TCEN,0.333
6,TCMN,58.3
7,MRIG,≤ 0.25
8,IPRI,≤ 0.25
9,IFEI,≤ 0.25
10,CNHC,≤ 0.25
11,QRMF,≤ 0.25
12,HTHA,≤ 0.25
13,KCQL,≤ 0.25
14,TCQL,13.2
15,FCQL,≤ 0.25
16,HESH,≤ 0.25
17,HEQV,25.5
18,HEQP,≤ 0.25
19,HEQY,≤ 0.25
20,HECS,2.84
21,HECV,15.4
22,HNSW,≤ 0.25
23,ERQE,≤ 0.25
24,SAFP,≤ 0.25
25,QGAG,≤ 0.25

row,Variant,enrichment ratio
1,QVAH,≤ 0.25
2,TGQL,5.01
3,GGQL,≤ 0.25
4,AQQL,≤ 0.25
5,AIQL,11.7
6,ADQL,≤ 0.25
7,WIQL,≤ 0.25
8,CGQL,14.3
9,AGQL,11.6
10,AKQL,≤ 0.25
11,MQGH,≤ 0.25
12,FDDD,≤ 0.25
13,AMFM,≤ 0.25
14,PNFI,≤ 0.25
15,KCCR,≤ 0.25
16,RQPM,≤ 0.25
17,IGQV,≤ 0.25
18,GHHN,≤ 0.25
19,PRDV,≤ 0.25
20,AEQG,≤ 0.25
21,SQQG,6.66
22,SLQG,≤ 0.25
23,AKQG,≤ 0.25
24,SEQG,17.8
25,AQQG,12.7

row,Variant,enrichment ratio
1,HAGM,≤ 0.25
2,HMVE,≤ 0.25
3,VFKE,≤ 0.25
4,HGRI,≤ 0.25
5,FPCA,≤ 0.25
6,GKQD,≤ 0.25
7,KAHY,≤ 0.25
8,AHHY,≤ 0.25
9,MAHY,20.2
10,NAHY,≤ 0.25
11,TAPI,≤ 0.25
12,TAHY,27.1
13,NMRM,≤ 0.25
14,AQCT,20.8
15,NICT,≤ 0.25
16,YACT,0.253
17,EQCT,≤ 0.25
18,AHCT,≤ 0.25
19,ANCT,21
20,SNCT,8.8
21,KACT,≤ 0.25
22,AWCT,≤ 0.25
23,AICT,18
24,RICT,≤ 0.25
25,AACT,12.4

row,Variant,enrichment ratio
1,ALFD,≤ 0.25
2,SHFP,0.324
3,WCTK,≤ 0.25
4,FYGE,≤ 0.25
5,MNPG,≤ 0.25
6,FEMT,3.56
7,ENFC,≤ 0.25
8,SYCA,≤ 0.25
9,EDSI,≤ 0.25
10,QHRH,≤ 0.25
11,QHNY,27.5
12,QHRI,≤ 0.25
13,NHNH,≤ 0.25
14,THNH,16.2
15,QHGY,8.42
16,QHNH,13.9
17,QHNS,5.2
18,SHNH,1.34
19,LVRE,≤ 0.25
20,EGNA,≤ 0.25
21,NIYL,≤ 0.25
22,TEGM,4.56
23,TEYL,13
24,TEWA,38.4
25,TEWR,6.71

row,Variant,enrichment ratio
1,YTYL,≤ 0.25
2,TEWN,9.81
3,TEWS,28.5
4,TERM,≤ 0.25
5,TEWM,73.1
6,KSWS,≤ 0.25
7,TEWG,3.3
8,QHAH,≤ 0.25
9,DNQP,≤ 0.25
10,LKHW,≤ 0.25
11,NWHW,≤ 0.25
12,WFMI,≤ 0.25
13,IWYG,≤ 0.25
14,WQRD,≤ 0.25
15,HEYK,≤ 0.25
16,RHGY,≤ 0.25
17,TEGL,13.2
18,TEAM,16.4
19,TEWL,21.7
20,TERL,≤ 0.25
21,QEWD,4.99
22,TEEL,≤ 0.25
23,MEAM,9.82
24,KSWL,≤ 0.25
25,MEWL,≤ 0.25

row,Variant,enrichment ratio
1,KSWD,≤ 0.25
2,TEWD,13
3,NEAM,≤ 0.25
4,SQYM,≤ 0.25
5,VRMI,≤ 0.25
6,QHIN,≤ 0.25
7,SFID,≤ 0.25
8,DARD,≤ 0.25
9,RDIV,≤ 0.25
10,TEWF,22
11,NYWF,≤ 0.25
12,QEWF,≤ 0.25
13,RLCT,≤ 0.25
14,NKEG,≤ 0.25
15,NQVI,≤ 0.25
16,ADVE,≤ 0.25
17,AQVA,14.1
18,AQRA,≤ 0.25
19,AIVI,13
20,AQVI,18.1
21,AQVE,34.1
22,AQVK,≤ 0.25
23,VHVI,≤ 0.25
24,ICVI,≤ 0.25
25,WIVI,≤ 0.25

row,Variant,enrichment ratio
1,AQHE,≤ 0.25
2,DEDS,≤ 0.25
3,DGNR,≤ 0.25
4,DLTS,≤ 0.25
5,PPKY,≤ 0.25
6,ICPL,≤ 0.25
7,KKGI,≤ 0.25
8,DIWR,≤ 0.25
9,HNLR,≤ 0.25
10,VLVI,≤ 0.25
11,AIVE,12.3
12,RIVE,≤ 0.25
13,EQVS,≤ 0.25
14,AQWG,≤ 0.25
15,KQVS,≤ 0.25
16,AKVE,≤ 0.25
17,NMVI,≤ 0.25
18,AQVG,12
19,AQVC,9.47
20,AQVS,14
21,AMVI,16.3

# Source: a collection of fitness landscapes (doi:10.1126/science.1257360)
